Results on eight compounds are retold here after PubChem BioAssay (NCI).

Among the test systems are HCT-15 colon; HT29 colon; SNB-75 CNS; SNB-19 CNS; U251 CNS; PC-3 prostate; SK-MEL-5 melanoma; UACC-62 melanoma; LOX IMVI melanoma; SK-MEL-28 melanoma; SK-MEL-2 melanoma; EKVX NSCLC; SN12C renal; TK-10 renal; ACHN renal; CAKI-1 renal; A498 renal; CCRF-CEM leukemia; MOLT-4 leukemia; UO-31 renal.
Test in all cases: NCI-60 one-dose screen, 48 h (100 = growth as untreated, 0 = no growth, -100 = all killed)
Common to all, as to conditions: 10 µM

Molecules are shown by their SMILES. The panel holds about 83,000 compounds, 20% with a hit somewhere; the sample as a whole holds those more often.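 Method: cells in 96-well plates; compound added at one concentration; 48 h incubation; percent growth measured; values under 10 scored active.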 Unmarked numbers belong to inactive results. Activity calls are given as the source filed them.

Turning to `COc1ccc2nc(Cl)c(-c3cc(-c4ccccc4)nc(N)n3)cc2c1`, the growth was -64.5% (active) in the assay on HCT-15 colon; 7.7% (active) in the assay with HT29 colon; -1.67% (active) with SNB-75 CNS; 7.38% (active) in the assay on SNB-19 CNS; -62.4% (active) with U251 CNS; 33.6% in the assay on PC-3 prostate. Moreover, the growth was 66% in the assay on SK-MEL-5 melanoma; 28.4% in the assay on UACC-62 melanoma; -86% (active) with LOX IMVI melanoma; 61.4% with SK-MEL-28 melanoma; 69.5% in the assay with SK-MEL-2 melanoma; 59.8% with EKVX NSCLC. Besides, the growth was 10% with SN12C renal; 74.4% in the assay with TK-10 renal; 55.4% with ACHN renal; 60.4% with CAKI-1 renal; 84.8% in the assay on A498 renal; -4.77% (active) in the assay on CCRF-CEM leukemia. In addition, the growth in the assay with MOLT-4 leukemia was -18.1% (active).

With `CN1C(=O)/C(=C/c2nccs2)SC1=S`, the growth in the assay on HCT-15 colon is 68.8%; in the assay on HT29 colon, 99.4%; in the assay on SNB-75 CNS it was 66.4%; with SNB-19 CNS it was 90.5%; with U251 CNS it was 90.7%; in the assay with PC-3 prostate it was 109%. Besides, the growth in the assay on SK-MEL-5 melanoma was 96.6%; with UACC-62 melanoma, 79%; in the assay on LOX IMVI melanoma, 62.7%; in the assay on SK-MEL-28 melanoma it was 95.8%; in the assay with SK-MEL-2 melanoma it was 96.9%; with EKVX NSCLC, 80.7%. For the same compound, the growth was 75.8% in the assay on SN12C renal; 78.7% in the assay on UO-31 renal; 88.1% in the assay with ACHN renal; 72.9% in the assay with CAKI-1 renal; 109% with A498 renal; 98.8% with MOLT-4 leukemia.

As for `O=c1[nH]n(C(=S)N/N=C/c2ccc(F)cc2)c(=O)c2ccccc12`, the growth is 22.9% in the assay on HCT-15 colon; 58.1% in the assay on HT29 colon; 97.4% with SNB-75 CNS; 47.6% in the assay on SNB-19 CNS; 25.6% in the assay on U251 CNS; 58.1% with PC-3 prostate. For the same compound, the growth in the assay with SK-MEL-5 melanoma is 73.1%; in the assay with UACC-62 melanoma, 44.7%; in the assay on LOX IMVI melanoma, -24.9% (active); in the assay with SK-MEL-28 melanoma, 91.5%; with SK-MEL-2 melanoma, 82.7%; with EKVX NSCLC it was 88.2%. In addition, the growth in the assay with SN12C renal is 71.2%; with TK-10 renal, 102%; in the assay on ACHN renal, 82.5%; in the assay on CAKI-1 renal, 82%; in the assay with A498 renal, 105%; with CCRF-CEM leukemia, 12.8%.

On to `O=C(Nc1cccc(C(F)(F)F)c1)c1cncc(C#Cc2cnc3cccnn23)c1`, for which the growth in the assay with HCT-15 colon is 37.7%; in the assay on HT29 colon it was 49.4%; in the assay with SNB-75 CNS, 122%; in the assay on SNB-19 CNS it was 82.7%; with U251 CNS, 67.6%; in the assay with PC-3 prostate it was 35.3%. Also, the growth with SK-MEL-5 melanoma was 25.6%; with UACC-62 melanoma, 35.4%; in the assay with LOX IMVI melanoma, 22.1%; in the assay on SK-MEL-28 melanoma, 63.2%; in the assay on SK-MEL-2 melanoma, 61.1%; in the assay with EKVX NSCLC, 54.7%. The growth was 35.5% in the assay on SN12C renal; 97.8% in the assay with TK-10 renal; 55.2% in the assay on ACHN renal; 71.8% in the assay with CAKI-1 renal; 171% in the assay with A498 renal; 16.5% in the assay with CCRF-CEM leukemia. Moreover, in the assay with MOLT-4 leukemia, the growth is 24.3%.

Turning to `OCCNc1oc(-c2ccccc2)nc1[P+](c1ccccc1)(c1ccccc1)c1ccccc1`, the growth in the assay on HCT-15 colon was 77.8%; in the assay with HT29 colon it was 10.4%; with SNB-75 CNS, -1.51% (active); in the assay on SNB-19 CNS, 4.29% (active); with U251 CNS, 14.7%; with PC-3 prostate, 10.6%. Besides, the growth in the assay with SK-MEL-5 melanoma is -100% (active); in the assay on UACC-62 melanoma, -66.4% (active); in the assay with LOX IMVI melanoma, 2.03% (active); in the assay with SK-MEL-28 melanoma, 3.6% (active); in the assay with SK-MEL-2 melanoma, -31.8% (active); in the assay with EKVX NSCLC, 23.8%. For the same compound, the growth with SN12C renal is 2.4% (active); with UO-31 renal it was 71.8%; in the assay with ACHN renal it was 84.4%; in the assay with CAKI-1 renal, 75.1%; with A498 renal, 74.6%; in the assay on CCRF-CEM leukemia, 9.78% (active). For the same compound, the growth in the assay on MOLT-4 leukemia was 10.2%.

For `CN1CCc2c(sc3ncnc(N/N=C/c4cn(-c5ccccc5)nc4-c4ccc(Br)cc4)c23)C1`, the growth in the assay on HCT-15 colon is 27.4%; in the assay on HT29 colon, 16.5%; with SNB-75 CNS, 88.8%; in the assay with SNB-19 CNS, 62.4%; with U251 CNS, 44.9%; with PC-3 prostate it was 20.8%. For the same compound, the growth in the assay with SK-MEL-5 melanoma is 50%; with UACC-62 melanoma, 67.3%; with LOX IMVI melanoma it was 28.4%; with SK-MEL-28 melanoma, 68.9%; with SK-MEL-2 melanoma it was 58.3%; with EKVX NSCLC, 20.5%. Moreover, the growth in the assay on SN12C renal was 13.9%; in the assay on TK-10 renal, 92.3%; in the assay on ACHN renal, 65.6%; in the assay with CAKI-1 renal, 84.1%; with A498 renal it was 94.8%; with CCRF-CEM leukemia it was 15.7%. In addition, the growth in the assay with MOLT-4 leukemia was 2.95% (active).

In the case of `COc1cccc(-c2nn(-c3ccccc3)cc2-c2ccnc(NCCCNC(=O)Nc3ccc(F)cc3)c2)c1`, the growth in the assay on HCT-15 colon is -16.3% (active); in the assay with HT29 colon, -7.83% (active); in the assay on SNB-75 CNS, 0.286% (active); in the assay with SNB-19 CNS, 6% (active); in the assay on U251 CNS it was 8.94% (active); in the assay with PC-3 prostate, 3.99% (active). The growth with SK-MEL-5 melanoma is -71% (active); with UACC-62 melanoma it was 11.4%; with LOX IMVI melanoma it was 3.45% (active); in the assay on SK-MEL-28 melanoma, -3.54% (active); in the assay on SK-MEL-2 melanoma, -40.6% (active); with EKVX NSCLC, 20.7%. Also, the growth with SN12C renal is 23.6%; in the assay on TK-10 renal, 49.8%; in the assay with ACHN renal, 20.6%; with CAKI-1 renal it was 19.2%; in the assay with A498 renal, 58%; in the assay with CCRF-CEM leukemia it was -26.7% (active).

In the case of `Cc1ccc2nc(COc3ccc(C(=O)NNC(=S)NCCc4ccccc4)cc3)[nH]c2c1`, the growth in the assay on HCT-15 colon was 100%; in the assay on HT29 colon it was 112%; in the assay on SNB-75 CNS it was 120%; in the assay with SNB-19 CNS, -16.6% (active); in the assay on U251 CNS, 24%; in the assay with PC-3 prostate, 81.4%. The growth in the assay on SK-MEL-5 melanoma was 89%; with UACC-62 melanoma, 49.9%; with LOX IMVI melanoma it was 79.9%; with SK-MEL-28 melanoma it was 92.9%; with SK-MEL-2 melanoma, 81.7%; with EKVX NSCLC, 95%. The growth in the assay with SN12C renal is 77.3%; in the assay with UO-31 renal, 84.3%; in the assay on ACHN renal it was 101%; with CAKI-1 renal, 96.2%; with A498 renal, 134%; in the assay on CCRF-CEM leukemia, 98.3%. Further, in the assay on MOLT-4 leukemia, the growth was 96.1%.
